# This is one part of the list. Calls of active or inactive are those of the source.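 The calls were made as follows: active = activation above the solvent-only control wells' mean plus 3 SD (cut at about 11% in these data); inactive = the rest.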
# Target: Neuropeptide Y receptor type 2 (Homo sapiens) (UniProt P49146)
# Experiment: NPY-Y2 direct agonists without NPY, counter-screen for NPY-Y1 potentiator project, cell-based, fluorescence (AID 1698);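 also: 0% = DMSO with isoproterenol and 100% = 40 nM NPY maximal response; agonism lowers cAMP so well fluorescence drops in active wells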
# Settings: HEK293 Y2-CNGC, membrane potential fluorescence, agonist mode; at 3.6 µM; hits give high values
# Neuropeptide Y receptor type 2 (Homo sapiens), sequence (P49146 whole entry, looked up): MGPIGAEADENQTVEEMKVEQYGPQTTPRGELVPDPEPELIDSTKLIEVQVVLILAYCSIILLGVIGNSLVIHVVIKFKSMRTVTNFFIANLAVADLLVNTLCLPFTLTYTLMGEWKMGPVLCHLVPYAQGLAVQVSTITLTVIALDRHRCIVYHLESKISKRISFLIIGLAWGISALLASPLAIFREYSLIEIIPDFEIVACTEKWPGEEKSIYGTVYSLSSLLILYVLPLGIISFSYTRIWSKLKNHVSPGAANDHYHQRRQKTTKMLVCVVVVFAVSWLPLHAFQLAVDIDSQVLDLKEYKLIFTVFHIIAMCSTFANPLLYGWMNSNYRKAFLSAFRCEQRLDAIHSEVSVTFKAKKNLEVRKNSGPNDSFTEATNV
row,SMILES,activation
1,CSC1=NP(=S)(SC)N(C)c2nc3n(c21)CCC3 (configuration not stated),5.24% (inactive)
2,Cc1nn(Cc2ccccc2Cl)c(Cl)c1C(=O)OC(C(=O)NC(N)=O)C(C)C (configuration not stated),31.5% (active)

# Reference: PubChem BioAssay AID1698 (The Scripps Research Institute Molecular Screening Center, 2009)
